Measurements taken from ChEMBL document CHEMBL4513216, “Probing the Open Global Health Chemical Diversity Library for Multistage-Active Starting Points for Next-Generation Antimalarials” (ACS Infect Dis, 2020).
Screen size: about 69,000 compounds; about 8,600 (12%) showed an effect of 50% or more. This is one part of a sample in which strong results are shown more often than they occur.

Each compound was assayed on Plasmodium berghei (assay: Screen against P. berghei liver stage (PbLuc), transformed with Luciferase, at 10uM). Details: tested at 10 uM.
Assay type: functional, HepG2

Compared with `CC(NC(=O)NCCCN(C(C)C)S(C)(=O)=O)c1ccncc1` (configuration not stated), `O=C(NCCCO)Nc1cnc2cc(Cl)ccc2c1O` is higher in INHIBITION: -11.4% for the first, 54.4% for the second.

Going from `NC(=O)CN(C(=O)C1Cc2cc(Cl)ccc2O1)C1CCCC1` (configuration not stated) to `CNC(=O)CCN1CCCCCC1c1ccc(C)o1` (configuration not stated), the INHIBITION rises from 6.83% to 72.5%.

Going from `O=C(O)c1ccc(F)c(S(=O)(=O)N2CCOc3ccccc32)c1` to `Cc1c(NCc2ccccc2C#N)cccc1S(=O)(=O)NC1CC1`, the INHIBITION rises from 32.44% to 64.9%.

First: Cc1ccc(C(=O)N2C[C@H]3CC[C@@H](C2)N(CC2CCC2)C3)s1
Second: COCCN(C)CC(=O)N1C[C@@H]2CC[C@H]1CN(C(=O)c1ccncc1)C2
The INHIBITION of the first is lower: -26.4% for the first, 8.57% for the second.

First: COc1ncnc2c1CCN(Cc1cccs1)CC2
Second: Cn1nccc1C1CCN(Cc2csc(-c3ncccn3)n2)CC1
The INHIBITION of the first is lower: -0.804% for the first, 11.1% for the second.

Going from `CCc1noc(C2CCCCN2C(=O)c2cccs2)n1` (configuration not stated) to `CCc1noc(C2CCCCN2C(=O)c2ccccc2)n1` (configuration not stated), the INHIBITION falls from 9.32% to -45%.

First: CCc1noc(C2CCCCN2C(=O)c2ccoc2C)n1 (configuration not stated)
Second: CCc1noc(C2CCCCN2C(=O)c2cc(C)oc2C)n1 (configuration not stated)
The INHIBITION of the first is lower: 22.1% for the first, 78.1% for the second.

First: CCc1noc(C2CCCCN2C(=O)c2ccn(C3CCCC3)n2)n1 (configuration not stated)
Second: CCc1noc(C2CCCCN2C(=O)c2cc(C)n(C)n2)n1 (configuration not stated)
The INHIBITION of the first is lower: 6.32% for the first, 52.4% for the second.

Compared with `CCc1noc(C2CCCCN2C(=O)c2nnc3ccccc3n2)n1` (configuration not stated), `CCc1noc(C2CCCCN2C(=O)c2ccc(C)o2)n1` (configuration not stated) is lower in INHIBITION: 62.4% for the first, 45.8% for the second.

First: CCc1noc(C2CCCCN2C(=O)c2cc(C)on2)n1 (configuration not stated)
Second: Cc1ccc(C2CCCCCN2CCNS(C)(=O)=O)o1 (configuration not stated)
The INHIBITION of the first is lower: 22.6% for the first, 39.4% for the second.

Compared with `Cc1nn(CC(=O)Nc2ccon2)cc1Br`, `Cn1cc(CN2CCC(CCC(=O)Nc3ccccc3Cl)CC2)cn1` is higher in INHIBITION: 20.1% for the first, 34% for the second.

Going from `CN1CCC(N(CCc2ccccc2)C(=O)c2ccoc2)CC1` to `CSc1cccc(CN2CCC(CCC(=O)Nc3ccccc3)CC2)c1`, the INHIBITION rises from 32.8% to 47.7%.

Going from `CC(=O)N1CCC(C)(c2cc[nH]n2)CC1` to `CC(=O)N1CCN(C(=O)c2ccc(Sc3ccccn3)cc2)CC1`, the INHIBITION falls from 35% to 14.4%.

Compared with `CN1CCN(CC(NCc2ccc(F)c(F)c2)c2ccccc2)CC1` (configuration not stated), `Cn1nccc1C1CCN(CC(O)c2cccc(F)c2)CC1` (configuration not stated) is higher in INHIBITION: 8.31% for the first, 20.9% for the second.

First: Cc1nonc1CC(=O)N1CCC2(CCCN(C3CCOCC3)C2=O)C1 (configuration not stated)
Second: O=C(c1n[nH]c2c1CN(C1CCOC1)CC2)N1CCOCC1 (configuration not stated)
The INHIBITION of the first is lower: -41.8% for the first, 9.97% for the second.

First: CCn1ccnc1CN1CCC(CCC(=O)Nc2ccccc2Cl)CC1
Second: Cn1ccnc1CN1CCC(CCC(=O)Nc2ccccc2Cl)CC1
The INHIBITION of the first is higher: 71.8% for the first, 9.72% for the second.

First: CCn1ccnc1CN1CCN(CC(=O)NC(=O)NC2CC2)CC1
Second: CCn1ccnc1CN1CCN(CC(=O)NC2CCOCC2)CC1
The INHIBITION of the first is lower: -3.95% for the first, 22.5% for the second.

Compared with `O=C(CCC1CCN(Cc2ccncc2)CC1)Nc1ccccc1Cl`, `O=C(CCC1CCN(Cc2ncc[nH]2)CC1)Nc1ccccc1Cl` is lower in INHIBITION: 70.1% for the first, 38.5% for the second.

Compared with `CSc1ccc(CN2CCC(CCC(=O)Nc3ccccc3)CC2)cc1`, `CCn1cc(CN2CCC(CCC(=O)Nc3ccccc3Cl)CC2)cn1` is lower in INHIBITION: 64.5% for the first, 49.5% for the second.

First: CCn1ccnc1CN1CCN(CC(=O)NC(C2CC2)C2CC2)CC1
Second: CSc1cccc(CN2CCC(CCC(=O)NC3CC3)CC2)c1
The INHIBITION of the first is higher: 51.85% for the first, 35.4% for the second.

First: CN(C)CCN1C(=O)CCCC12CCCN(Cc1ccc[nH]1)C2 (configuration not stated)
Second: CS(=O)(=O)NCC1CCCCN1Cc1ccccc1C#N (configuration not stated)
The INHIBITION of the first is higher: 26% for the first, -27.6% for the second.

Going from `Cc1cccc(C)c1Nc1noc2c1CN(C(=O)c1ccnn1C)CC2` to `CCn1cc(CN2CCCN(C(=O)c3cccn3C)CC2)cn1`, the INHIBITION falls from 45.5% to 13.6%.

Going from `O=C(C1CCC2(CCN(CC3CCOCC3)CC2)O1)N1CCCCO1` (configuration not stated) to `CN1CCC2(CCN(CC3CC3)CC2)C1=O`, the INHIBITION falls from 38.3% to 23.3%.

Going from `CS(=O)(=O)N1CC[C@]2(C[C@H](Oc3ccccn3)CO2)C1` to `CN(C)CC(=O)N1CCOCC(Cc2ccccn2)C1` (configuration not stated), the INHIBITION rises from -23.4% to -20.6%.

Compared with `CCc1noc(CN(CC)Cc2cc3ccc(C)cc3[nH]c2=O)n1`, `COc1cc(CNCC(O)c2ccc(C)cc2)cc2c1OCO2` (configuration not stated) is lower in INHIBITION: 9.56% for the first, -5.25% for the second.

Going from `Cc1cnn(CCC(=O)N2CCN(c3nccs3)CC2)c1` to `Cc1ncc(CN2CCC(c3ccnn3C)CC2)n1-c1ccccc1`, the INHIBITION rises from 23.5% to 77.2%.

Compared with `O=C(NCCCN1CCOCC1)Nc1cnc2cc(Cl)ccc2c1O`, `O=C(NCCO)Nc1cnc2cc(Cl)ccc2c1O` is lower in INHIBITION: 35.8% for the first, 24.4% for the second.

Compared with `CNS(=O)(=O)CCCN1CCCCCC1c1ccc(C)o1` (configuration not stated), `Cc1ccc(NC(=O)NCC2(O)CCCC2)cc1C` is lower in INHIBITION: 23.3% for the first, -108% for the second.

First: COc1cc(CNCC(C)O)cc(Cl)c1OCc1ccc(C)cc1 (configuration not stated)
Second: COc1cccc(CNC(C)C)c1OCc1ccc(C)cc1
The INHIBITION of the first is higher: 52.2% for the first, 5.46% for the second.

Going from `NC(=O)c1c[nH]nc1NC(=O)c1ccc(Cl)cc1` to `Cc1cc(NCc2cccc(C#N)c2)ccc1C(N)=O`, the INHIBITION rises from -6.3% to -0.759%.

Compared with `Cc1ccc(NCc2ccccc2C#N)cc1-n1cnnn1`, `Cc1c(NCc2ccccc2C#N)cccc1-n1cnnn1` is higher in INHIBITION: 10.6% for the first, 62.4% for the second.

Going from `Cc1ccc(NCc2ccc(C#N)cc2)cc1-n1cnnn1` to `Cc1cc(NCc2cccc(C#N)c2)ccc1Br`, the INHIBITION rises from 14.3% to 44.3%.

Compared with `Cc1nnc(NCc2ccccc2S(=O)(=O)N(C)C)c(C#N)c1C`, `Cc1c(NCc2cccc(C#N)c2)cccc1S(=O)(=O)NC1CC1` is higher in INHIBITION: 15.92% for the first, 67.5% for the second.

Compared with `Cc1ccc2c(c1C)OCC2NCc1ccc(C#N)cc1` (configuration not stated), `Cc1c(NCc2ccc(C#N)cc2)cccc1S(=O)(=O)NC1CC1` is higher in INHIBITION: 40.9% for the first, 73.9% for the second.

Compared with `CC(C)N(CCNCc1ccc(C#N)cc1)C1CC1`, `CNC(=O)[C@H]1C[C@H]2CN(Cc3ccc(OC)cc3)C[C@@H]1O2` is higher in INHIBITION: -8.45% for the first, 8.66% for the second.

Going from `CC(C)CN(CC(O)c1ccccc1)C(=O)Nc1nccs1` (configuration not stated) to `O=C(O)c1ccccc1CN1CCC(c2ccnc3ccnn23)CC1`, the INHIBITION rises from -10.9% to -9.32%.

Compared with `c1ccc(-n2ccc(CN3CCCC3Cn3cccn3)n2)cc1` (configuration not stated), `c1ccc(-n2ncc(CN3CCCC3Cn3cccn3)n2)cc1` (configuration not stated) is lower in INHIBITION: 36.4% for the first, -0.75% for the second.

First: c1ccc(-n2ccc(CN3CCOC(Cn4cncn4)C3)n2)cc1 (configuration not stated)
Second: Cn1nccc1C1CCN(Cc2ccn(-c3ccccc3)n2)CC1
The INHIBITION of the first is lower: 7.08% for the first, 74.2% for the second.

`Cn1nccc1C1CCN(Cc2cnn(-c3ccccc3)n2)CC1` gave an INHIBITION of 81.2%.
